Data as given in PubChem BioAssay (NCATS).
Inconclusive results are not listed. Calls of active or inactive are those of the source. Calls come from the whole dose curve; as a rule, active = well fitted inhibition curve with a large enough effect; inconclusive = small, poorly fitted or top-dose-only effect; inactive = flat fitted curve, though single readings scatter.

How the values were obtained:
[1] = qHTS profiling for inhibitors of Plasmodium falciparum proliferation (AID 504749);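 note: 0% = DMSO vehicle and full inhibition = artemisinin control; nearly all actives have a fitted effect of over 60% in size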; details: P. falciparum in erythrocytes, SYBR Green DNA, 72 h
In short: (§1)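 P. falciparum-infected erythrocytes (0.3% parasitemia, 2.5% hematocrit) incubated with compound 72 h at 37 C, 5% CO2. Parasite DNA detected by SYBR Green after lysis, overnight at room temperature; normalised to 0.29 uM artemisinin and DMSO.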

3D7 = experiment: as above; details: P. falciparum in erythrocytes, SYBR Green DNA, 72 h; series mostly up to 28.7 µM
In short: as §1

7G8 = experiment: as above; details: P. falciparum in erythrocytes, SYBR Green DNA, 72 h; series mostly up to 28.7 µM
In short: as §1

AA1029 = experiment: as above; details: P. falciparum in erythrocytes, SYBR Green DNA, 72 h; series mostly up to 28.7 µM
In short: as §1

AS120 = experiment: as above; details: P. falciparum in erythrocytes, SYBR Green DNA, 72 h; series mostly up to 28.7 µM
In short: as §1

ATS189 = experiment: as above; details: P. falciparum in erythrocytes, SYBR Green DNA, 72 h; series mostly up to 28.7 µM
In short: as §1

ATS95 = experiment: as above; details: P. falciparum in erythrocytes, SYBR Green DNA, 72 h; series mostly up to 28.7 µM
In short: as §1

C2A = experiment: as above; details: P. falciparum in erythrocytes, SYBR Green DNA, 72 h; series mostly up to 28.7 µM
In short: as §1

CP185 = experiment: as above; details: P. falciparum in erythrocytes, SYBR Green DNA, 72 h; series mostly up to 28.7 µM
In short: as §1

CP191 = experiment: as above; details: P. falciparum in erythrocytes, SYBR Green DNA, 72 h; series mostly up to 28.7 µM
In short: as §1

CP192 = experiment: as above; details: P. falciparum in erythrocytes, SYBR Green DNA, 72 h; series mostly up to 28.7 µM
In short: as §1

[2] = at 28.7 µM (top of the series), parasite line A
[3] = at 28.7 µM (top of the series), parasite line B
[4] = at 12.8 µM (top of the series), parasite line A
[5] = at 12.8 µM (top of the series), parasite line B

O=c1[nH]oc2c1CCNC2
inactive: activity, negative = inhibition [1, 2] 3.02% | activity, negative = inhibition [1, 3] 15.3% | Potency (3D7) | Potency (7G8) | Potency (AA1029) | Potency (AS120) | Potency (ATS189) | Potency (ATS95) | Potency (C2A) | Potency (CP185) | Potency (CP191) | Potency (CP192)

O=c1oc2ccccc2c(O)c1Cc1c(O)c2ccccc2oc1=O
inactive: activity, negative = inhibition [1, 4] 7.78% | activity, negative = inhibition [1, 5] 2.51% | Potency (3D7) | Potency (7G8) | Potency (AA1029) | Potency (AS120) | Potency (ATS189) | Potency (ATS95) | Potency (C2A) | Potency (CP185) | Potency (CP191) | Potency (CP192)

CC(C)NC(C)C
inactive: activity, negative = inhibition [1, 2] 6.47% | activity, negative = inhibition [1, 3] 12.2% | Potency (3D7) | Potency (7G8) | Potency (AA1029) | Potency (AS120) | Potency (ATS189) | Potency (ATS95) | Potency (C2A) | Potency (CP185) | Potency (CP191) | Potency (CP192)

C[C@]12CC[C@@H]3c4ccc(OC(=O)N(CCCl)CCCl)cc4CC[C@H]3[C@@H]1CC[C@@H]2O
inactive: activity, negative = inhibition [1, 2] 15.2% | activity, negative = inhibition [1, 3] 2.03% | Potency (3D7) | Potency (7G8) | Potency (AA1029) | Potency (AS120) | Potency (ATS189) | Potency (ATS95) | Potency (C2A) | Potency (CP185) | Potency (CP191) | Potency (CP192)

CN1C(=O)CC(=O)N(c2ccccc2)c2cc(Cl)ccc21
inactive: activity, negative = inhibition [1, 2] 1.1% | activity, negative = inhibition [1, 3] -1.48% | Potency (3D7) | Potency (7G8) | Potency (AA1029) | Potency (AS120) | Potency (ATS189) | Potency (ATS95) | Potency (C2A) | Potency (CP185) | Potency (CP191) | Potency (CP192)

O=C(Nc1ccc(Br)cc1)c1cc(Br)cc(Br)c1O
inactive: activity, negative = inhibition [1, 2] 6.84% | activity, negative = inhibition [1, 3] 4.1% | Potency (3D7) | Potency (7G8) | Potency (AA1029) | Potency (AS120) | Potency (ATS189) | Potency (ATS95) | Potency (C2A) | Potency (CP185) | Potency (CP191) | Potency (CP192)

COP(=S)(OC)Oc1ccc(SC)c(C)c1
inactive: activity, negative = inhibition [1, 2] 8.16% | activity, negative = inhibition [1, 3] 12.2% | Potency (3D7) | Potency (7G8) | Potency (AA1029) | Potency (AS120) | Potency (ATS189) | Potency (ATS95) | Potency (C2A) | Potency (CP185) | Potency (CP191) | Potency (CP192)

CCCCC/C=C\C/C=C\C/C=C\C/C=C\CCCC(=O)NCC(=O)O
inactive: activity, negative = inhibition ([1]; at 2.67 µM (top of the series), parasite line A) -21.1% | activity, negative = inhibition ([1]; at 2.67 µM (top of the series), parasite line B) 4.55% | activity, negative = inhibition (3D7) -0.415% [at 2.67 µM] | activity, negative = inhibition (7G8) -4.42% [at 2.67 µM] | activity, negative = inhibition (AA1029) -5.7% [at 2.67 µM] | activity, negative = inhibition (AS120) -10.8% [at 2.67 µM] | activity, negative = inhibition (ATS189) -4.38% [at 2.67 µM] | activity, negative = inhibition (ATS95) -8.06% [at 2.67 µM] | activity, negative = inhibition (C2A) -0.778% [at 2.67 µM] | activity, negative = inhibition (CP185) 13.1% [at 2.67 µM] | activity, negative = inhibition (CP191) 8.29% [at 2.67 µM] | activity, negative = inhibition (CP192) -0.958% [at 2.67 µM]

CNC(C)(C)Cc1ccccc1
inactive: activity, negative = inhibition [1, 4] 5.96% | activity, negative = inhibition [1, 5] 5.61% | Potency (3D7) | Potency (7G8) | Potency (AA1029) | Potency (AS120) | Potency (ATS189) | Potency (ATS95) | Potency (C2A) | Potency (CP185) | Potency (CP191)

O=C1OC(c2ccc(O)c(S(=O)(=O)O)c2)(c2ccc(O)c(S(=O)(=O)O)c2)c2c(Br)c(Br)c(Br)c(Br)c21
inactive: activity, negative = inhibition [1, 2] 4.12% | activity, negative = inhibition [1, 3] 7.49% | Potency (3D7) | Potency (7G8) | Potency (AA1029) | Potency (AS120) | Potency (ATS189) | Potency (ATS95) | Potency (C2A) | Potency (CP185) | Potency (CP191) | Potency (CP192)

Clc1ccc2c(c1)C(c1ccccc1)=NCc1nncn1-2
inactive: activity, negative = inhibition [1, 2] -1.68% | activity, negative = inhibition [1, 3] 10.3% | Potency (3D7) | Potency (7G8) | Potency (AA1029) | Potency (AS120) | Potency (ATS189) | Potency (ATS95) | Potency (C2A) | Potency (CP185) | Potency (CP191) | Potency (CP192)

CC(C)=CC1C(C(=O)OCN2C(=O)C3=C(CCCC3)C2=O)C1(C)C (centres undefined)
inactive: activity, negative = inhibition [1, 2] 4.58% | activity, negative = inhibition [1, 3] 1.1% | Potency (3D7) | Potency (7G8) | Potency (AA1029) | Potency (AS120) | Potency (ATS189) | Potency (ATS95) | Potency (C2A) | Potency (CP185) | Potency (CP191) | Potency (CP192)

C[C@]12CCC(=O)C=C1CC[C@@H]1[C@@H]2CC[C@]2(C)C(=O)CC[C@@H]12
inactive: activity, negative = inhibition [1, 2] -9.45% | activity, negative = inhibition [1, 3] 3.53% | Potency (3D7) | Potency (7G8) | Potency (AA1029) | Potency (AS120) | Potency (ATS189) | Potency (ATS95) | Potency (C2A) | Potency (CP185) | Potency (CP191) | Potency (CP192)

Nc1ccccc1C(=O)O
inactive: activity, negative = inhibition [1, 2] 15.6% | activity, negative = inhibition [1, 3] 4.96% | Potency (3D7) | Potency (7G8) | Potency (AA1029) | Potency (AS120) | Potency (ATS189) | Potency (ATS95) | Potency (C2A) | Potency (CP185) | Potency (CP191) | Potency (CP192)

CCCCCCCCCC(=O)O[C@H]1CC[C@H]2[C@@H]3CCC4=CC(=O)CC[C@@H]4[C@H]3CC[C@]12C
inactive: activity, negative = inhibition [1, 2] 6.57% | activity, negative = inhibition [1, 3] 11.7% | Potency (3D7) | Potency (7G8) | Potency (AA1029) | Potency (AS120) | Potency (ATS189) | Potency (ATS95) | Potency (C2A) | Potency (CP185) | Potency (CP191) | Potency (CP192)
